The record followed here is PubChem BioAssay (NCI).

Holding throughout (assay): NCI-60 one-dose screen, 48 h (100 = growth as untreated, 0 = no growth, -100 = all killed)
Holding throughout (conditions): 10 µM

The test system of assay [1] is HCT-15 colon.
The test system of assay [2] is HT29 colon.
Assay [3] concerns SNB-75 CNS.
Assay [4] relates to SNB-19 CNS.
Assay [5] has as its system U251 CNS.
Assay [6] deals with PC-3 prostate.
Assay [7] relates to SK-MEL-5 melanoma.
In assay [8] the test system is UACC-62 melanoma.
The subject of assay [9] is LOX IMVI melanoma.
In assay [10] the test system is SK-MEL-28 melanoma.
The subject of assay [11] is SK-MEL-2 melanoma.
Assay [12] has as its system EKVX NSCLC.
The test system of assay [13] is SN12C renal.
Assay [14] has as its system UO-31 renal.
Assay [15] concerns TK-10 renal.
The test system of assay [16] is ACHN renal.
Assay [17] has as its system CAKI-1 renal.
In assay [18] the test system is A498 renal.
For assay [19], the system named is CCRF-CEM leukemia.
The subject of assay [20] is MOLT-4 leukemia.

About 83,000 compounds went through this panel and 20% of them were active in at least one assay; those are over-represented in the sample as a whole.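 Interpretation: 100, growth as untreated; towards 0, rising growth inhibition; 0, no net growth; 0 to -100, cell death. Compounds scoring below 10 were considered active.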 A number with no mark means an inactive call. Active and inactive are the calls of the source.

With `O=C(CSc1nnc(-c2c[nH]c3ccccc23)n1-c1ccccc1)Nc1ccc(C(=O)/C=C/c2ccccc2Cl)cc1`, the growth is 67% in assay [1]; 91.6% in assay [2]; 80.3% in assay [3]; 84.8% in assay [4]; 65.7% in assay [5]; 61.2% in [6]. The growth in assay [7] was 89.8%; in [8], 72.1%; in [9], 56.6%; in assay [10], 96.3%; in assay [11], 93.5%; in assay [12], 67.2%. In addition, the growth is 84.5% in [13]; 51.6% in assay [14]; 103% in assay [15]; 74.5% in assay [16]; 74% in [17]; 101% in [18]. The values for the growth in [19] and in assay [20] were 88.2% and 55.6%, respectively.
For the compound `CCOc1ccc(/C=N/NC(=O)Cn2nc(Cc3ccc([N+](=O)[O-])cc3)c3onc(C)c3c2=O)cc1`, the growth in assay [1] is 33.7%; in assay [2], 34.6%; in assay [3] it was 6.05% (active); in assay [4], -6.58% (active); in assay [5], -66% (active); in assay [6] it was 23.1%. The growth in assay [7] is 27.7%; in assay [8], 49.9%; in assay [9] it was -63.5% (active); in [10], 49.7%; in [11] it was 51.9%; in [12] it was 16.3%. Further, the growth in [13] is 11.2%; in assay [14], -48.1% (active); in assay [15] it was -12.2% (active); in [16], -68% (active); in assay [17], -9.88% (active); in assay [18], 45.1%. Also, the growth in [19] is 89.3%; in [20], 75.7%.
Take `C/C(=C\c1ccc(O)cc1O)c1ccc2ccc(O)cc2[o+]1`: the growth is 12.3% in assay [1]; 93.1% in assay [2]; 98.1% in assay [3]; 71% in assay [4]; 23.5% in assay [5]; 62.7% in assay [6]. Besides, the growth in assay [7] was 76.3%; in [8], 59.5%; in assay [9], 2.95% (active); in assay [10], 62.3%; in assay [11], 91.1%; in assay [12] it was 68.1%. The growth in assay [13] was 44.9%; in assay [14] it was 50.7%; in assay [15], 116%; in assay [16] it was 45%; in assay [17], 58.5%; in [18] it was 147%. Also, the growth in assay [19] was 55.8%; in [20], 29.3%.
As to `Cc1ccc(/C=C/C(=O)c2ccc(NC(=O)CSc3nnc(-c4c[nH]c5ccccc45)n3-c3ccccc3)cc2)c(C)c1`, the growth in assay [1] was 51.4%; in [2] it was 65.5%; in assay [3] it was 92.6%; in assay [4], 72.2%; in [5] it was 13.1%; in assay [6], 48.6%. Further, the growth was 88.3% in assay [7]; 72.8% in assay [8]; 13.3% in assay [9]; 80.9% in assay [10]; 87.7% in assay [11]; 63.7% in [12]. For the same compound, the growth in assay [13] was 27.1%; in [14], 65.9%; in [15], 73.4%; in assay [16], 59.5%; in assay [17], 66.9%; in [18] it was 106%. Further, the growth is 83.1% in assay [19] and 43.6% in assay [20].
With `CC(C)c1ccc(C(=O)Nc2sc3c(c2C(N)=O)CCC(=O)C3=O)cc1`, the growth in [1] was 71.5%; in assay [2], 110%; in [3], 98.2%; in assay [4], 97.4%; in assay [5], 92.6%; in [6] it was 82.8%. The growth in assay [7] was 99.1%; in [8], 94.3%; in assay [9], 82.7%; in [10], 110%; in assay [11], 98.8%; in [12], 87.9%. In addition, the growth in assay [13] is 94.7%; in [14], 59.7%; in [15], 125%; in assay [16] it was 93.6%; in assay [17], 91.9%; in [18], 130%. Besides, the values for the growth in assay [19] and in assay [20] were 86.4% and 72.4%, respectively.
With `COC[C@@H](CC(C)C)N=C1NC(=O)/C(=C/c2ccc3ncoc3c2)N1`, the growth in assay [1] is 1.92% (active); in assay [2], 8.17% (active); in assay [3] it was -9.28% (active); in [4], 17.5%; in assay [5] it was 16.4%; in [6], 42.4%. Also, the growth is 3.83% (active) in [7]; -27.3% (active) in assay [8]; 6.76% (active) in assay [9]; 0.832% (active) in [10]; -75.8% (active) in assay [11]; 18% in assay [12]. Further, the growth in assay [13] was 15.1%; in assay [14], -8.68% (active); in [15], 36.5%; in [16] it was 7.63% (active); in assay [17] it was 6.77% (active); in [18], -9.51% (active). The results for the growth in assay [19] and in assay [20] were 15.2% and 11.3%, respectively.
Take `O=C(c1ccc(Cl)cc1)C1[C@H](c2ccccc2Br)[C@@H](c2ccccc2)NC12C(=O)Nc1ccc(Br)cc12` (stereo not given in full): the growth in assay [1] is 9.81% (active); in assay [2] it was -36% (active); in assay [3], 31.9%; in assay [4], 36.2%; in assay [5], -29.1% (active); in assay [6] it was 6.63% (active). The growth in assay [7] is 14.4%; in assay [8], 19.6%; in [9], -100% (active); in [10], 43.8%; in assay [11], -51% (active); in assay [12] it was 14.7%. Also, the growth in assay [13] is -63.5% (active); in assay [14] it was 13.5%; in [15] it was 23.9%; in assay [16], 11.9%; in assay [17], 8.82% (active); in assay [18] it was 74.5%. Further, the results for the growth in assay [19] and in assay [20] were 5.86% (active) and -9.97% (active), respectively.
Regarding `O=C(N/N=C/c1ccc(B(O)O)o1)c1[nH]c2ccc(Br)cc2c1-c1ccccc1`, the growth in assay [1] is 16.1%; in [2], 3.98% (active); in assay [3], 98.1%; in [4] it was 40.7%; in assay [5], 10.1%; in assay [6], 19.2%. In addition, the growth in assay [7] was 11.5%; in assay [8], 19.4%; in assay [9] it was 32.9%; in assay [10] it was 62.1%; in assay [11] it was 26.5%; in assay [12], 44.3%. Besides, the growth in [13] was 31.2%; in assay [14], 42.2%; in [15], 64.7%; in assay [16], 44.8%; in assay [17], 30%; in assay [18] it was 76.5%. Also, the growth is 3.97% (active) in [19] and 16.9% in assay [20].
